Assay results taken from PubChem BioAssay (NCI).
The panel holds about 83,000 compounds, 20% with a hit somewhere; the sample as a whole holds those more often.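 Negative percent growth values reflect cell death: -40 means 40% of the cells present at the start died, and -100 means all died.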 Unmarked numbers belong to inactive results. Activity calls are given as the source filed them. Rule for the calls: active = growth percent below 10; inactive = the rest.

The compounds below were run on MDA-MB-468 breast (assay: NCI-60 one-dose screen, 48 h (100 = growth as untreated, 0 = no growth, -100 = all killed)). Conditions: 10 µM unless noted.

| Structure (SMILES) | growth |
| --- | --- |
| OCc1cccc2ccccc12 | 124% |
| O=C(Nc1cc(Cl)cc(Cl)c1)Nc1nc2ccc([N+](=O)[O-])cc2s1 | -24.1% (active) |
| OC1CSSC1Cn1cnc2c(Nc3ccc(F)c(Cl)c3)ncnc21 (stereo not given) | 2.83% (active) |
| COc1ccc2c(c1)sc1nc(-c3ccccc3)c(-c3cccc4ccccc34)n12 | 11.5% |
| N#Cc1nc(-c2ccccc2)oc1S(=O)(=O)N1CCN(CCc2ccccn2)CC1 | 25.7% |
| CC(=O)c1c(C)nc(SCC(=O)Nc2ccc(Cl)cc2)n1-c1ccc(Cl)cc1 | 71.3% |
| CC1=CNNc2c3ncnc-3ncn21 | 95.1% |
| COc1ccccc1N1CCN(C2=CC(=O)C(C)=C(C)C2=O)CC1 | 85.8% |
| N#Cc1c(-c2ccccc2)nc(SCC(O)CN2CCOCC2)nc1N1CCOCC1 (stereo not given) | 76.7% |
| CS(=O)(CCCCN=C=S)=NC(=O)c1c(F)c(F)c(F)c(F)c1F (stereo not given) | 72.6% |
| CCOc1ccc(C(CN2CCOCC2)C(C)=O)cc1OC (stereo not given) | 13.9% |
| COc1ccc2[nH]cc(-c3nc(N)nnc3-c3cn(C)c4ccc(Br)cc34)c2c1 | -31.3% (active) |
| Cc1ccc2nc(NC(=O)CSc3nc(Cl)c(C#N)c(-c4ccccc4)n3)sc2c1 | 87.5% |
| CC(=O)C1=C(O)C=C2Oc3c(C(=O)/C=C/c4c(Cl)cccc4Cl)c(O)c(C)c(O)c3[C@]2(C)C1=O | -39.7% (active) |
| Cc1ccc(O)c(NC(=O)c2ccc(CNc3ccnc(C(F)(F)F)c3)cc2)c1 | 76.4% |
| COc1ccc(S(=O)(=O)N(Cc2ccc3c(n2)C=CC(C)(C)O3)C2CCC2)cc1OC | -8.27% (active) |
| N/C(=N\C(N)=N\c1nc2ccccc2s1)c1cccc(Br)c1 | 90.6% |
| OCC(O)C(O)C(O)C(O)/C=N/O (stereo not given) | 99.5% |
| CCCCCCCCCCCCCCCCNC(=O)Nc1ccc2ccccc2c1 | 94.3% |
| COc1cccc(-c2nn(C(C)(C)C)cc2-c2ccnc(NCCCNS(=O)(=O)c3cccc4ccccc34)c2)c1 | 110% |

| Structure (SMILES) | growth |
| --- | --- |
| O=S(=O)(Nc1ccc(Cl)cc1Cl)c1ccc(-c2cnc(C3CC3)o2)cc1 | -34.2% (active) |
| O=C(Nc1ccc(-n2cc(-c3ccncc3)c(-c3ccc(O)c(Cl)c3)n2)cc1)Nc1cc(C(F)(F)F)cc(C(F)(F)F)c1 | 37.1% |
| OC1Cc2ccccc2C1 | 105% |
| COc1cccc(-c2nn(-c3ccccc3)cc2-c2ccnc(N3CCN(C(=O)c4ccccc4)CC3)c2)c1 | 82.3% |
| COC(=O)c1ccc(Cn2cnc3c(N)ncnc32)cc1 | 106% |
| CCN1CCN(C(=O)[C@]23CC[C@@H](C)[C@H](C)[C@@H]2C2=CC[C@@H]4[C@@]5(C)CCC(=O)C(C)(C)[C@@H]5CC[C@@]4(C)[C@]2(C)CC3)CC1 | -7.11% (active) |
| COc1ccc(C(=O)Nc2cccc(C3CCc4c(cc(OC)c(OC)c4OC)O3)c2)cc1 (stereo not given) | 12.4% |
| O=S(=O)(O)c1cc(O)c2c(N=Cc3ccccc3O)c(S(=O)(=O)O)ccc2c1 | 101% |
| CCO/C=N/C1=C(C#N)C(c2ccc(OC)cc2)c2c(c3ccccc3n(C)c2=O)O1 (stereo not given) | 105% |
| O=C(c1nnc(Nc2ccccc2Br)o1)c1c[nH]c2ccccc12 | 103% |
| O=C(c1cnn2c1NC(c1ccc(F)cc1)C2)N1CCCCC1 (stereo not given) | 107% |
| Cc1ccc(NC(=O)c2sc3nc4c(cc3c2N)C(=O)CCC4)cc1C | 50.7% |
| Nc1ccccc1SC1CC(=O)N(c2ccc(Cl)c(Cl)c2)C1=O (stereo not given) | 80.4% |
| C=CCn1c(SCC(=O)Nc2ccc(C(=O)/C=C/c3cc(OC)c(OC)c(OC)c3)cc2)nnc1-c1cc(OC)c(OC)c(OC)c1 | 26.1% |
| CNC(=O)c1ccccc1CC1(O)c2ccccc2Oc2ccccc21 | 42.9% |
| CCOC(=O)C(CCC(C)C)C(=O)OCC | 105% |
| OCC1OC(n2cnc3c(N/N=C\c4ccccn4)ncnc32)C(O)C1O (stereo not given) | -24% (active) |
| CC[N+](C)(CC)CCCC(C)Nc1ccnc2cc(Cl)ccc12 (stereo not given) | 119% |
| COc1cc(C(C)(C)C)cc(OC)c1C(O)(c1c(OC)cc(C(C)(C)C)cc1OC)c1c(OC)cc(C(C)(C)C)cc1OC | -88.3% (active) |
| O=C(N/N=C\c1ccc(-c2ccc(Br)cc2)o1)c1cc2oc(-c3cccc(C(F)(F)F)c3)cc2[nH]1 | 126% |
